TEAD-YAP block – TEAD-YAP interaction inhibition | HEK-TIYL cells, TEAD-Gal4/YAP UAS-luciferase luminescence | actives 1.4% (n = 640,000) | inhibition, % at 9.12 µM | AID 1259422; in the data active = inhibition above about 32%
GPR151 activ – activators of human GPR151; Q8TDV0; PathHunter beta-arrestin GPR151 cells, luminescence; activation, % at 11.2 µM; actives 1% (n = 650,000); AID 1508602; in the data active = activation above about 4.9%
FBW7 act – human FBW7 E3 ligase activation, primary screen; Q969H0; AlphaScreen FBW7–phospho-cyclin E peptide binding, activator screen; normalized activity (activation), % at 26.1 µM; actives 0.13% (n = 650,000); in the data active = normalized activity above about 1.9%;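 note: purified mutant Fbw7 with reduced substrate affinity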
MITF inh – inhibitors of human MITF; O75030; AlphaScreen MITF homodimerization, bead proximity signal; inhibition, % at 2.6 µM; actives 0.91% (n = 650,000); AID 1259374; in the data active = inhibition above about 50%
Target sequence (O75030 whole entry, looked up): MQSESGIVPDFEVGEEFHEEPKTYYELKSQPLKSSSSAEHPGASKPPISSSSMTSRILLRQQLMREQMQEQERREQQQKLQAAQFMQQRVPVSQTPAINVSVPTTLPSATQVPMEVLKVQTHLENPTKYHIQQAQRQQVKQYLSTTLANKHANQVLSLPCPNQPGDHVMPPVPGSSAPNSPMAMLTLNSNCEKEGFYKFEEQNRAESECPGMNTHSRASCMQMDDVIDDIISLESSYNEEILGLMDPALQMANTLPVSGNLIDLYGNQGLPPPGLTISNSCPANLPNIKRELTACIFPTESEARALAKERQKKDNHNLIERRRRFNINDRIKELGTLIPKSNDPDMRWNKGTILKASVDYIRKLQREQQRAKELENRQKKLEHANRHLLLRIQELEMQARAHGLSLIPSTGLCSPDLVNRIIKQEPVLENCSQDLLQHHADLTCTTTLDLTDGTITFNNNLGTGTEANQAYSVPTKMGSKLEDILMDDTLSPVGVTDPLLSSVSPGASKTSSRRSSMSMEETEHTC
GPR151 confirm – confirmation of human GPR151 activators. GPR151 PathHunter beta-arrestin cells, luminescence, 90 min; % of EA-reagent control over plate median. 6,700 tested, under 10 active. shares compounds with GPR151 activ. activation, % at 11.2 µM. AID 1508609;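 active = mean percent activation across replicates above the confirmation screen cutoff of 4.91%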
GPR119 ag – GPR119 activation, counter-screen for GPR151 activators | shares compounds with GPR151 activ | GPR119 PathHunter beta-arrestin cells, luminescence, 90 min; 0 = compound-well median, 100 = enzyme-acceptor control | activation, % at 11.2 µM | actives 0.3% (n = 6,700) | AID 1508611;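 active = mean percent activation in the counterscreen above 29.09%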;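 note: counterscreen on off-target GPR119 to flag nonselective hits from the GPR151 activator screen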
Numbers stand for hits; n = inactive; x = not tested or not shown. Only some compounds are listed: those with a hit (about 3.4% of all), similar ones and a draw of the others.

SMILES | TEAD-YAP block | GPR151 activ | FBW7 act | MITF inh | GPR151 confirm | GPR119 ag
Cc1cccc(CNC2CCN(c3ccc(C(=O)N4CCCC(O)C4)cc3)CC2)n1 (centres undefined) | n | 6.7 | n | n | n | n
O=C(NC12CC3CC(CC(C3)C1)C2)C1CCN(c2nc3ccccc3s2)CC1 | n | n | n | n | x | x
COc1ccc(OC)c(/C=C2\C(=O)NC(=O)N(c3ccccc3)C2=O)c1 | n | n | n | n | x | x
CCCCCn1c(N)c(C#N)c2nc3ccccc3nc21 | n | 8.2 | n | n | n | n
COC(=O)c1cc(NC(=O)c2ccc(N3CC4CC(C3)c3cccc(=O)n3C4)c(NC(=O)Nc3ccccc3)c2)cc(C(=O)OC)c1 (centres undefined) | n | 6.7 | n | n | n | n
COc1ccccc1C(=O)Nc1cccc(N(C)C)c1 | n | 16 | n | n | n | n
N#Cc1cnn(C(=O)c2ccc(CSc3ccc(Cl)cc3)cc2)c1N | n | n | n | n | x | x
CCOC(=O)C1=C(C)N=c2s/c(=C\c3ccc(-c4ccccc4C(=O)O)o3)c(=O)n2C1c1ccccc1OC (centres undefined) | n | 5.7 | n | n | n | n
Nc1ccccc1N=Cc1sc2ccccc2c1O | n | n | n | n | x | x
COc1ccccc1C(=O)N1CCN(c2ccccc2OC)CC1 | n | n | n | n | x | x
O=C1C(CCCNC(=S)NC2CCCCC2)NC(=S)N1C1CCCCC1 (centres undefined) | n | 9.8 | n | n | n | n
Cc1ccc(CNC(=O)CSC2=Nc3ccccc3C3=NC(C(C)C)C(=O)N23)cc1 (centres undefined) | n | n | n | n | x | x
CCOc1cccc2cc(-c3cn4cc(C)ccc4n3)c(=O)oc12 | n | 11 | n | n | n | n
COc1ccc2cc3c(N)nn(C(=O)c4cccc(Cl)c4)c3nc2c1 | n | n | n | n | x | x
C=CCn1c(CNC(=O)c2ccco2)nnc1SCC(=O)Nc1cccc(F)c1 | n | 7.3 | n | n | n | n
CC1Cc2ccccc2N1S(=O)(=O)c1nnc(NC(=O)c2ccccc2)s1 (centres undefined) | n | n | n | n | x | x
O=C(CSc1c[nH]c2ccccc12)Nc1ccc(F)cc1F | n | n | n | n | x | x
COc1ccc(N2CC(O)=C(c3nc4ccccc4[nH]3)C2=N)cc1Cl | n | 6.0 | n | n | n | n
Cc1ccc2c(c1)CC(C)N2S(=O)(=O)c1nnc(NC(=O)c2ccccc2F)s1 (centres undefined) | n | 8.5 | n | n | n | n
CCN(c1ccccc1)c1ncnc2c1cnn2C | n | 5.0 | n | n | n | n
COc1ccc(S(=O)(=O)N2CCN(c3cccc(Cl)c3Cl)CC2)cc1OC | n | 8.3 | n | n | n | n
CCOc1ccc(C(=O)Nc2ccc(NC(=O)c3ccco3)cc2)cc1Cl | n | n | n | n | x | x
COc1ccc(Nc2cc(-c3cncc(-c4ccc(OC)cc4)c3)nc(C)n2)cc1 | n | n | n | n | x | x
Cc1ccc(C)n1-c1ccc(Cl)c(C(=O)O)c1 | n | n | n | n | x | x
OC(COc1cccc2ccccc12)CN1CCNCC1 (centres undefined) | n | 12 | n | n | n | n
SMILES | TEAD-YAP block | GPR151 activ | FBW7 act | MITF inh | GPR151 confirm | GPR119 ag
COc1ccc(Cl)cc1-n1c(SCc2ccccc2F)nc2[nH]ncc2c1=O | n | n | n | n | x | x
CN1C(=O)[C@H]2CN(C(=O)c3ccc(Cl)cc3)CCN2C(=O)[C@@H]1CO | n | n | n | n | x | x
CC1=C(C(=O)Nc2ccc(C)cc2C)C(c2cccc(Cl)c2)NC(=O)N1 (centres undefined) | n | n | n | n | x | x
COc1ccc(OC)c(C(C)NC(=O)c2ccccc2Cl)c1 (centres undefined) | n | 14.9 | n | n | n | n
C[n+]1cccc(C(=O)Nc2ccccc2)c1 | n | 5.4 | n | n | n | n
COc1ccc(CN2CCN(Cc3cccc(F)c3)CC2)c(OC)c1OC | n | n | n | n | x | x
CC(C)NC(=O)c1cc(=O)[nH]c2ccc(S(=O)(=O)N3CCCC3)cc12 | n | 6.3 | n | n | n | n
Fc1cccc(Cl)c1CN1CCC(c2nnc(-c3ccco3)s2)CC1 | n | n | n | n | x | x

Screens (PubChem)
